Compounds without any hit were thinned out: in the full panel of roughly 79,000, 15% have a hit. Activity calls are given as the source filed them. Rule as the data show it: active = growth inhibition above about 70%; inactive = the rest.
What was measured:
[1] = NCI Yeast Anticancer Drug Screen. Data for the rad52 strain (AID 147);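 also: 0% = growth of vehicle-treated control cultures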; settings: S. cerevisiae rad52 mutant growth inhibition, hits give high values
Procedure, shortened: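 DNA repair-defective yeast; compound exposure; growth scored against vehicle controls.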

[2] = NCI Yeast Anticancer Drug Screen. Data for the wt1 strain (AID 149);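 also: 0% = growth of vehicle-treated wt1 cultures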; settings: S. cerevisiae wt1 strain (SPY 50644) growth inhibition, hits give high values
Procedure, shortened: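 Compounds are added to wt1 yeast cultures. Growth is then measured. Inhibition is expressed relative to vehicle-treated controls.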

[3] = NCI Yeast Anticancer Drug Screen. Data for the rad50EPP+ strain (AID 151);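 also: 0% = growth of vehicle-treated control cultures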; settings: S. cerevisiae rad50 mutant strain, hits give high values
Procedure, shortened: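 rad50EPP+ yeast treated with test compounds. Readout: growth vs vehicle control.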

[4] = NCI Yeast Anticancer Drug Screen. Data for the mgt1 strain (AID 153); settings: S. cerevisiae mgt1 mutant growth inhibition, hits give high values
Procedure, shortened: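 Growth inhibition relative to vehicle controls was scored for the mgt1 yeast strain after compound exposure.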

[5] = NCI Yeast Anticancer Drug Screen. Data for the rad50 strain (AID 155);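 also: 0% = growth of vehicle-only cultures of the same strain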; settings: S. cerevisiae rad50 strain growth inhibition, hits give high values
Procedure, shortened: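 Inhibition values express reduced yeast growth in compound-treated cultures relative to vehicle-treated controls.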

[6] = NCI Yeast Anticancer Drug Screen. Data for the mec2-1 strain (AID 157); settings: S. cerevisiae mec2-1 strain, hits give high values
Procedure, shortened: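 Growth inhibition is read against vehicle-treated controls after compound exposure of the mec2-1 yeast strain, which is defective in DNA damage repair or cell cycle control.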

[7] = NCI Yeast Anticancer Drug Screen. Data for the rad14 strain (AID 159);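 also: 0% = growth of vehicle-treated control cultures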; settings: S. cerevisiae rad14 strain growth inhibition, hits give high values
Procedure, shortened: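 A mutant yeast strain defective in DNA damage repair is treated with compound; inhibition of its growth is scored against untreated, vehicle-exposed cultures.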

[8] = NCI Yeast Anticancer Drug Screen. Data for the sgs1 mgt1 strain (AID 161);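 also: 0% = growth of cultures given vehicle only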; settings: S. cerevisiae sgs1 mgt1 strain, hits give high values
Procedure, shortened: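 Growth of a repair-deficient yeast mutant was monitored after compound treatment and expressed as inhibition relative to vehicle-treated cultures.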

[9] = NCI Yeast Anticancer Drug Screen. Data for the CLN2oe strain (AID 163);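 also: 0% = growth of vehicle-only control cultures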; settings: S. cerevisiae CLN2oe strain, hits give high values
Procedure, shortened: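 Compound-treated yeast; growth vs vehicle ctrl = % inhibition. Genetically altered strain (cell-cycle control).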

[10] = NCI Yeast Anticancer Drug Screen. Data for the cln2 rad14 strain (AID 165);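 also: 0% = growth equal to vehicle treated cultures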; settings: S. cerevisiae cln2 rad14 strain, hits give high values
Procedure, shortened: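 Growth inhibition, relative to vehicle-treated controls, is the read-out. The test organism is a yeast strain with defined genetic alterations, cln2 rad14.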

[11] = NCI Yeast Anticancer Drug Screen. Data for the bub3 strain (AID 167); settings: S. cerevisiae bub3 mutant strain, hits give high values
Procedure, shortened: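 Steps: expose the mutant yeast strain to compound; grow alongside vehicle-treated cultures; measure growth; express inhibition against the vehicle cultures.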

[12] = NCI Yeast Anticancer Drug Screen. Data for the wt2 strain (AID 169);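 also: 0% = growth of vehicle-treated yeast cultures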; settings: S. cerevisiae wt2 strain growth inhibition, hits give high values
Procedure, shortened: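 Compound exposure of yeast; growth compared with vehicle controls; inhibition reported.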

[13] = NCI Yeast Anticancer Drug Screen. Data for the mlh1 strain (AID 171);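 also: 0% = growth of vehicle-treated control cultures of the same strain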; settings: S. cerevisiae mlh1 strain growth inhibition, hits give high values
Procedure, shortened: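 Compounds are applied to a genetically altered yeast strain, and its growth is compared with that of vehicle-treated cultures to give percent inhibition.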

[14] = NCI Yeast Anticancer Drug Screen. Data for the sgs1 strain (AID 173);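 also: 0% = growth of vehicle-only control cultures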; settings: S. cerevisiae sgs1 mutant, hits give high values
Procedure, shortened: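 Compounds applied to genetically altered yeast; growth compared with vehicle-treated cultures to give % inhibition.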

[15] = NCI Yeast Anticancer Drug Screen. Data for the mlh1 rad18 strain (AID 175); settings: S. cerevisiae mlh1 rad18 strain growth inhibition, hits give high values
Procedure, shortened: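 Cells of a genetically altered yeast strain, deficient in DNA damage repair, were treated with compound. Their growth was then compared with that of vehicle-treated cultures to give inhibition.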

[16] = NCI Yeast Anticancer Drug Screen. Data for the rad18 strain (AID 177); settings: S. cerevisiae rad18 mutant growth inhibition, hits give high values
Procedure, shortened: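 Compounds are applied to a repair-deficient yeast strain, and growth is compared with that of vehicle-treated cultures to give percent inhibition.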

[17] = at 5.0 µM (retest, dose inferred, filed as 0.5)
[18] = at 50.0 µM (retest, dose inferred, filed as 5.0)

Measured: growth inhibition

O=C(O)c1ccccc1NC(=S)c1ccccc1
active: [3]; at 100.0 µM 83% | [4]; at 100.0 µM 81% | [5]; [18] 97% | [5]; at 100.0 µM 83% | [6]; [18] 96% | [11]; [18] 79% | [11]; at 100.0 µM 70% | [15]; [18] 99%
inactive: [1]; at 1.2 µM -5% | [1]; at 3.7 µM -1% | [1]; at 11.0 µM -4% | [1]; at 33.0 µM 7% | [1]; at 100.0 µM 67% | [2]; at 1.2 µM 4% | [2]; at 3.7 µM 1% | [2]; at 11.0 µM -4% | [2]; at 33.0 µM -5% | [2]; at 100.0 µM 26% | [3]; at 1.2 µM 13% | [3]; at 3.7 µM 14% | [3]; at 11.0 µM 34% | [3]; at 33.0 µM 53% | [4]; at 1.2 µM 5% | [4]; at 3.7 µM 0% | [4]; at 11.0 µM -3% | [4]; at 33.0 µM 18% | [5]; at 1.2 µM -3% | [5]; at 3.7 µM -26% | [5]; [17] 53% | [5]; at 11.0 µM -20% | [5]; at 33.0 µM -11% | [5]; at 50.0 µM 4.25% | [6]; at 1.2 µM -31% | [6]; at 3.7 µM -10% | [6]; [17] 63% | [6]; at 11.0 µM -26% | [6]; at 33.0 µM -23% | [6]; at 50.0 µM 11.6% | [6]; at 100.0 µM 10% | [7]; at 1.2 µM 2% | [7]; at 3.7 µM 4% | [7]; at 11.0 µM -4% | [7]; at 33.0 µM 17% | [7]; at 100.0 µM 68% | [8]; [17] -20% | [8]; [18] 65% | [8]; at 50.0 µM -0.55% | [9]; at 1.2 µM 0% | [9]; at 3.7 µM 11% | [9]; at 11.0 µM 6% | [9]; at 33.0 µM 10% | [9]; at 100.0 µM 33% | [10]; [17] 27% | [10]; [18] 54% | [10]; at 50.0 µM 1% | [11]; at 1.2 µM -16% | [11]; at 3.7 µM -12% | [11]; [17] 16% | [11]; at 11.0 µM 0% | [11]; at 33.0 µM 5% | [11]; at 50.0 µM 17.4% | [12]; at 1.2 µM -1% | [12]; at 3.7 µM 5% | [12]; at 11.0 µM 1% | [12]; at 33.0 µM 1% | [12]; at 100.0 µM 42% | [13]; at 1.2 µM 3% | [13]; at 3.7 µM 5% | [13]; at 11.0 µM 3% | [13]; at 33.0 µM 5% | [13]; at 100.0 µM 62% | [14]; at 1.2 µM -18% | [14]; at 3.7 µM -6% | [14]; at 11.0 µM -12% | [14]; at 33.0 µM -4% | [14]; at 100.0 µM 53% | [15]; [17] 43% | [15]; at 50.0 µM 1.6% | [16]; at 1.2 µM -16% | [16]; at 3.7 µM -4% | [16]; at 11.0 µM -8% | [16]; at 33.0 µM 16% | [16]; at 100.0 µM 69%

— PubChem BioAssay (NCI)
